# Source: PubChem BioAssay
# Pf Dd2 growth = blocks in vitro growth of P. falciparum Dd2; hit rate 4.3% among 120,000; P. falciparum Dd2 growth, SYBR Green, 72 h; Potency, µM (series often up to 28.9 µM), for inactives: at the highest dose activity, negative = inhibition, usual class: inhibitors; active = well fitted inhibition curve with a large enough effect;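 note: plate controls were DMSO vehicle for no effect and reference drug for full effect; nearly all actives have a fitted effect of over 65% in size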
#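 Readout: SYBR Green fluorescence, 485 nm excitation, 535 nm emission, after ~16 h lysis at 37C. Before that, Dd2-infected red cells (2.5% hematocrit) grew 72 h with compound, 29 uM top final concentration.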
# * hit, by the source's call; i = inactive; ! = not confirmed by another sample; [ ] = dose if it differs, or a comment. Shown is part of a subset that was picked to be rich in hits. Potency is the fitted concentration of half-maximal effect.
SMILES,Pf Dd2 growth
COc1ccc(N2CCN(C(=O)CSc3n[nH]c(-c4ccccc4Cl)n3)CC2)cc1,-5.4%
CCO[C@H]1CN(C(=O)c2cc3ccc(OC)cc3n2C)C[C@@H]1O,14.8%
NC(=O)c1ccc(Nc2cnc3ccc(-c4ccccc4)nn23)cc1,-10.8%[44.1 µM]
O=C(c1ccccc1F)N1CCn2c(nnc2-c2ccncc2)C1,i
Cc1nc(-c2c3n(c(=O)n(CC(=O)Nc4ccc(F)cc4F)c2=O)CCCC3)no1,-23.8%
Cc1nn(-c2ccc(C(C)C)cc2)c(C)c1[C@@H]1C=C[C@@H](NCc2cccc(C#N)c2)C1,4.47µM*
O=C(Nc1cc(F)ccc1F)C1CN(S(=O)(=O)c2cccnc2)CC12CCCCC2 (stereo not given),-20.2%
O=C(O)COc1ccc(-c2nccc3c2C(=O)N(Cc2cccc(C(F)(F)F)c2)CC(COc2cccnc2)O3)cc1 (stereo not given),i
Cc1ccsc1C(=O)N1CC(c2nnc(-c3ccncc3)o2)C2(CCOCC2)C1 (stereo not given),-24.4%
CC1(c2ccccc2)N(Cc2ccccc2)C(=O)OC12CCN(Cc1cccnc1N)CC2 (stereo not given),-22.1%
Cc1nn(C)cc1C(=O)NCCn1c(C)cnc1C1CCC1,-18.9%
CC(C)(C)CCN1CCCC(COc2ccccc2C(=O)N2CCCC2)C1 (stereo not given),i
COc1ccc(OC)c(S(=O)(=O)N[C@H]2CO[C@H]3[C@@H]2OC[C@H]3OC(=O)Nc2cccc3ccccc23)c1,i
CN1C(=O)C(CC(=O)NCc2noc(-c3c(F)cccc3F)n2)N(C)C1=O (stereo not given),1.5%
CC(C)Oc1ccc(C(=O)N2[C@@H]3CC[C@H]2CC(NC(=O)c2ccc(F)cc2)C3)cc1 (stereo not given in full),-15.9%
CCN(CC)C(=O)CCc1c(C)nn(-c2ccc(F)cc2)c1Oc1ccccc1F,i
COCCN1CCCCCC(O)c2cc(C(=O)NCC3CC3)ccc21 (stereo not given),i
COc1cccc(-c2ccc(NC(=O)C3CCCN3Cc3cnn(C)c3)cc2)c1 (stereo not given),-23.3%
CCOC(=O)c1ccc(N2C(=O)c3[nH]nc(-c4ccc(OC)cc4)c3C2c2ccccc2Cl)cc1 (stereo not given),-7.5%
O=C(Cn1c(=O)n(-c2ccccc2)c(=O)c2c3c(sc21)CCCC3)Nc1ccc(F)cc1,18.5%
COc1ccc(CC(=O)N[C@@H]2COCC[C@H]2OCc2ccccn2)cc1,-14.3%
NCC(=O)N1Cc2ccccc2CC12CCCN(C(=O)c1ccccc1)C2 (stereo not given),8.91µM*
CC(C)NC(=O)c1ccc(-n2c(-c3ccccc3)cc3c2CCCC3)cc1,i
COc1cccc(CN2C[C@@H]3C(=O)N(CCN4CCc5ccccc5C4)C(=O)[C@@H]3C2)c1OC,7.08µM*
OCc1cccc(-c2ccc3ncc(Nc4cccc(F)c4)n3n2)c1,i
SMILES,Pf Dd2 growth
O=C(CN1CCCC1=O)N1CCC2(CC1)NCCc1c2[nH]c2ccccc12,19.4%
CCC1Oc2ccc(NC(=O)c3ccccc3F)cc2CN(Cc2ccc3c(c2)OCO3)C1=O (stereo not given),i
COc1ccccc1Cn1cc(C(=O)c2ccc(F)cc2)c(=O)c2cc3c(cc21)OCO3,4.7%
CCOc1ccccc1CNC(=O)c1noc(-c2ccc(C)cc2)n1,i
O=C1CCCCCN1C1CCN(Cc2ccc(OC(F)(F)F)cc2)CC1,i
CCN1c2cc(C(=O)Nc3cccc(C)c3)ccc2C(=O)N2CCCCCC21 (stereo not given),-15.0%
C[S+](=O)([O-])c1ccc(-c2ccc3ncn(-c4ccc(F)cc4F)c(=O)c3n2)cc1,i
CC(=O)N1CCC(Oc2ccc(Cl)cc2C(=O)N(C)CCN2CCOCC2)CC1,-11.5%
CCOC(=O)c1c(NC(=O)c2ccc(OC)cc2)sc2c1CCCCC2,30.3%
COc1cc(SC)ccc1C(=O)N[C@H]1CCN2C(=O)N(c3cccc(C(F)(F)F)c3)C(=O)[C@@H]2C1,i
C[S+](=O)([O-])N1CCC2(CC(=O)Nc3ccccc3N2)C1 (stereo not given),13.4%
COc1ccc(-c2nc(C3CC(=O)N(c4ccc(F)c(Cl)c4)C3)no2)c(OC)c1 (stereo not given),45.8%
O=C(CC1CCOC2(CCN(S(=O)(=O)c3ccccc3)CC2)C1)N1CCCC1 (stereo not given),-3.6%
O=C1NC2(CCCN(Cc3ccc(C(F)(F)F)cc3)C2)COc2ccccc21 (stereo not given),11.2µM*!
O=C(CCS(=O)(=O)c1cc2c3c(c1)CCN3C(=O)CC2)NCc1ccc(Cl)cc1,16.3%
Cc1ccc(S(=O)(=O)NCCc2nnc3ccc(SCc4ccccc4C)nn23)cc1,7.94µM*
COCCc1noc(C2CN(C(=O)Nc3ccc(C)c(C)c3)C2)n1,-14.4%
COCC(=O)N1CCCC(C(=O)N2CCC(OCc3ccccc3)CC2)C1 (stereo not given),-9.3%
COc1ccc(CN2Cc3[nH]cnc3C[C@H]2C(=O)NC2CCCCC2)c2ccccc12,11.2µM*
CC(C)c1nc2c(c(-c3ccc(O)cc3)n1)CCN(C(=O)c1ccccc1Cl)CC2,i
O=C1NC2(CCNCC2)C(=O)N1CCCc1cccnc1,-2.8%
CN1CCC(Oc2ccc(C(N)=O)cn2)CC1,43.8%
COC(=O)c1ccc2nc(C[C@@H]3C[C@@H](C(C)C)[C@H](CNC(=O)CCCC(=O)O)C=C3C)[nH]c2c1,-28.1%
Cc1oc(-c2ccccc2)nc1Cn1c(=O)cc(-c2ccccc2)c2c(C)nn(C)c21,10µM*
O=C(NCC1CCOCC1)c1cnccn1,39.2%
SMILES,Pf Dd2 growth
Cc1ccc(Cn2c(C3CCN(C(=O)c4ccc(C)cc4)CC3)n[nH]c2=O)cc1,-24.0%
CSc1nc2c([nH]c3ccccc32)c(=O)n1-c1ccc(C)cc1,i
Cc1cc(C(=O)N[C@H]2CCOC[C@H]2C2CCOCC2)cc2sc(N)nc12,2.9%
COc1cc2c(C(=O)N(C)c3cccc(C(F)(F)F)c3)cn(CC(C)C)c(=O)c2cc1OC,-16.7%
COCCn1nnnc1C1CC2(CCOCC2)C(=O)N1Cc1cccc(F)c1 (stereo not given),35.3%
CCOC(=O)C1(Cc2cccc(OC)c2)CCCNC1 (stereo not given),11.2µM*
CC(C)(C)OC(=O)N1CCC(c2c(C(=O)NCc3ccco3)cnn2-c2ccc(F)cc2)CC1,7.94µM*
Cc1nc2c(-c3ccccc3)c(C)[nH]n2c(=O)c1Cc1ccc(Br)cc1,7.94µM*
COc1ccc([C@H]2C[C@@H](O)[C@@H](O)[C@@H]2NCc2cnc3ccccc3c2)cc1,i
CCc1nc2c(c(-c3ccc(Cl)cc3)n1)CN(Cc1ccc(OC(F)(F)F)cc1)CC2,8.91µM*
O=C(c1ccccn1)N1CCC(N2C(=O)C(O)C23CCCCC3)CC1 (stereo not given),2.4%
CN(C)CC1(O)CCN(C(=O)Cn2cc(C(=O)C3CC3)c3ccccc32)C1 (stereo not given),-5.0%
CCCCS(=O)(=O)N1CCc2nn(CCOC)c(=O)n2CC1,5.2%
CCC(=O)N(C1CCOCC1)C1CCN(Cc2ccc(C)o2)CC1,18.3%
O=C(Nc1ccc2c(c1)OCO2)C1CCCN(c2cnn(Cc3ccccc3)c(=O)c2)C1 (stereo not given),10µM*
